Measurements reported in PubChem BioAssay (NCATS).
Results filed as inconclusive are left out. Calls of active or inactive are those of the source. Unless noted, the call rests on the fitted dose curve; in most records, active means well fitted curve in the direction sought with a large enough effect; inconclusive means small, poorly fitted or top-dose-only effect, or another doubt; inactive means no such curve, though single readings can be large; an effect the other way counts as inactive or inconclusive.

What was measured:
[1] = biological target: Protein phosphatase 1D (Homo sapiens) (UniProt O15297); assay: Rhodamine-PBP qHTS Assay for Modulators of WT P53-Induced Phosphatase 1 (WIP1) (AID 1347425); further: % of control where 0% means no effect
Protein phosphatase 1D (Homo sapiens), sequence (O15297 whole entry, looked up): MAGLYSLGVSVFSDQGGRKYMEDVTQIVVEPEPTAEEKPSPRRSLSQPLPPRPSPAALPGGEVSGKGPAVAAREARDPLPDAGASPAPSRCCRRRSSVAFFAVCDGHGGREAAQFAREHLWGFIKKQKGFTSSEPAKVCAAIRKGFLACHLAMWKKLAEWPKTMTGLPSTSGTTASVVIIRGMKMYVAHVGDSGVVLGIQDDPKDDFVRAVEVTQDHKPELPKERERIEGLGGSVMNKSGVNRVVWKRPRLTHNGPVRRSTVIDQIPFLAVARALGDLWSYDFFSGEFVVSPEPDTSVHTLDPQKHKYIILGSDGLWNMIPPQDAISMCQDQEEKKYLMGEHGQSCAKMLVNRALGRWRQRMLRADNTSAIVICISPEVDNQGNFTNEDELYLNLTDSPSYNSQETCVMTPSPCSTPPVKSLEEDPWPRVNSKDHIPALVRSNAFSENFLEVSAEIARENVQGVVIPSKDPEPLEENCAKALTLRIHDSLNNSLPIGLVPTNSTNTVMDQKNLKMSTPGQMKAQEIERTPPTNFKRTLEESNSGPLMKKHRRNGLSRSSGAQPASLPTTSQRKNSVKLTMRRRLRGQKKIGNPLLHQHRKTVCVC
Method in brief: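 5 nM WIP1 + 10 uM Rh-PBP, 50 mM Tris pH 7.5, 30 mM MgCl2, 1 mM TCEP, 0.1 mM EGTA, BSA; cpds pinned, 1 hr RT; + 10 uM phosphopeptide; fluorescence 1-min reads x 11 min; delta = f1 - f0.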

[2] = Validation qHTS assay for inhibitors of Activation Induced Cytidine Deaminase (AID): UDG Counterscreen signal (AID 1347427); further: 0% is about no effect
Method in brief: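 Fluorescence at 560 nm excitation, 665 nm emission reports UDG signal after 250 mM NaOH (2x) addition and 30 min. Enzymes (AID 1 uM, UDG 2 U/mL, at 4/3x) preincubated 10 min with compound, then 4 h with 4x 250 nM DJC20/DJC23 substrate at room temperature.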

[3] = biological target: Single-stranded DNA cytosine deaminase (Homo sapiens) (UniProt Q9GZX7); assay: Validation qHTS assay for inhibitors of Activation Induced Cytidine Deaminase (AID): AID signal (AID 1347429); further: on the % scale 0 is the no-effect control and ±100 the full control effect
Single-stranded DNA cytosine deaminase (Homo sapiens), sequence (Q9GZX7 whole entry, looked up): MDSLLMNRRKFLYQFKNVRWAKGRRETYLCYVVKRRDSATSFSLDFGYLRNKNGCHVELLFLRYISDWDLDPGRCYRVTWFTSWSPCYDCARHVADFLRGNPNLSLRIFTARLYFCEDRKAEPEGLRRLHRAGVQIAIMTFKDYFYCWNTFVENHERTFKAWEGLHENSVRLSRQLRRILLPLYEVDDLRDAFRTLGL
Method in brief: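 Compounds (up to 114 uM final) are tested against AID plus UDG using DJC20/DJC23 FRET substrate. Reactions incubate 4 hr at room temperature, receive NaOH for 30 min, and are read at Ex 540/Em 590 nm.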

[4] = Primary qHTS for inhibitors of SARS-S pseudo-typed particle cell entry (AID 1479145; calls by dose curve; further: nearly all actives have a fitted effect of over 45% in size; further: potency means the concentration at half of the fitted maximal effect; on activity change, negative = inhibition: series mostly up to about 57 µM; on the % scale 0 is the no-effect control and ±100 the full control effect)
[5] = Primary qHTS for Huh7 cytotoxicity: counterscreen for inhibitors of MERS-S pseudotyped particle cell entry (AID 1479147; calls by dose curve; further: potency means the concentration at half of the fitted maximal effect)
[6] = Primary qHTS for inhibitors of MERS-S pseudo-typed particle cell entry (AID 1479149; calls by dose curve; further: nearly all actives have a fitted effect of over 60% in size; on activity change, negative = inhibition: series mostly up to about 57 µM; on the % scale 0 is the no-effect control and ±100 the full control effect)
[7] = Primary qHTS for inhibitors of La Crosse Virus (LACV) - induced cell death in SH-SY5Y cells (AID 1508616);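 further: top concentration of the series differs between compounds; 0% = infected DMSO wells and 100% = uninfected DMSO wells; higher means more rescue of cells from virus-induced death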
Method in brief: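 Screening measures cell viability in LACV-infected SH-SY5Y cultures. Compound was added before virus (0.01 MOI), and ATP was detected by luminescence 6 days later.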

[8] = Primary qHTS for Vero E6 cytotoxicity: counterscreen for inhibitors of SARS-S pseudo-typed particle cell entry (AID 1479150; calls by dose curve)

CCC(=O)C(CC(C)N(C)C)(c1ccccc1)c1ccccc1 (stereo unspecified)
inactive: outcome [1]

CCCN1CCC[C@@H]2Cc3nc(N)ncc3C[C@H]21
inactive: outcome [1] | outcome [2] | outcome [3]

C[C@@H]1O[C@@H](O[C@H]2C[C@@H](O)[C@]3(CO)[C@H]4[C@H](O)C[C@]5(C)[C@@H](C6=CC(=O)OC6)CC[C@]5(O)[C@@H]4CC[C@]3(O)C2)[C@H](O)[C@H](O)[C@H]1O
active: Potency [5] 1.26 µM
inactive: outcome [1] | outcome [2] | outcome [3] | Potency [4] | Potency [6]

CCCC(C)(COC(N)=O)COC(=O)NC(C)C (stereo unspecified)
inactive: outcome [1] | outcome [2] | outcome [3] | Potency [7]

CC(=O)[C@H]1CC[C@H]2[C@@H]3CC[C@H]4C[C@H](O)CC[C@]4(C)[C@H]3C(=O)C[C@]12C
inactive: outcome [1] | outcome [2] | outcome [3] | Potency [7]

C[C@]12CCC(=O)C(O)=C1CC[C@@H]1[C@@H]2CC[C@]2(C)C(=O)CC[C@@H]12
inactive: outcome [1] | outcome [2] | outcome [3] | Potency [7]

Cc1cccc(C)c1NC(=O)CN1CCCC1=O
inactive: outcome [1] | outcome [2] | outcome [3] | Potency [7]

CC(=O)[C@H]1CC[C@H]2[C@@H]3CC[C@H]4C[C@](C)(O)CC[C@]4(C)[C@H]3CC[C@]12C
inactive: outcome [1] | outcome [2] | outcome [3] | Potency [7]

O=c1[nH]c2ccccc2n1CCCN1CCC(n2c(=O)[nH]c3cc(Cl)ccc32)CC1
inactive: outcome [1] | outcome [2] | outcome [3] | Potency [8] | Potency [7]

COc1ccc(C(CN(C)C)C2(O)CCCCC2)cc1 (stereo unspecified)
inactive: outcome [1] | outcome [2] | outcome [3] | Potency [4] | Potency [5] | Potency [6] | Potency [8] | Potency [7]

NN=C(N)N
inactive: outcome [1] | outcome [2] | outcome [3] | Potency [7]

c1ccc(C2CC2)c(OCC2=NCCN2)c1
inactive: outcome [1] | outcome [2] | outcome [3] | Potency [7]

Cc1ncc(CNC(=O)N(CCCl)N=O)c(N)n1
inactive: outcome [1] | outcome [2] | outcome [3] | Potency [4] | Potency [5] | Potency [6] | Potency [8] | Potency [7]

c1ccc2c(c1)OCC(C1=NCCN1)O2 (stereo unspecified)
inactive: outcome [1] | outcome [2] | outcome [3] | Potency [7]

N#CC(C#N)=Cc1ccc(O)c(O)c1
inactive: outcome [1] | outcome [2] | outcome [3] | Potency [7]

O=C1NCN(c2ccccc2)C12CCN(CC1COc3ccccc3O1)CC2 (stereo unspecified)
inactive: outcome [1] | outcome [2] | outcome [3] | Potency [7]

CCN(CC)C(=O)N[C@@H]1C=C2c3cccc4[nH]cc(c34)C[C@@H]2N(C)C1
inactive: outcome [1] | Potency [4] | Potency [5] | Potency [6] | Potency [8]

CC[C@@H](CO)NC(=O)[C@@H]1C=C2c3cccc4c3c(cn4C)C[C@H]2N(C)C1
inactive: outcome [1] | outcome [2] | outcome [3] | Potency [4]

Fc1ccc(C(OCCN2CCN(CCCc3ccccc3)CC2)c2ccc(F)cc2)cc1
inactive: outcome [1] | outcome [2] | outcome [3] | Potency [7]

O=P1(NCCCl)OCCCN1CCCl (stereo unspecified)
inactive: outcome [1] | Potency [4] | Potency [5] | Potency [6] | Potency [8] | Potency [7]

CCCN1CCC[C@@H]2Cc3[nH]ncc3C[C@H]21
inactive: outcome [1] | outcome [2] | outcome [3] | Potency [7]

Cc1cccc(C)c1NC1=NCCCS1
inactive: outcome [1] | outcome [2] | outcome [3] | Potency [5] | Potency [6] | Potency [8] | Potency [7]

Cc1ccc(S(=O)(=O)N[C@@H](CCCCN)C(=O)CCl)cc1
inactive: outcome [1] | outcome [2] | outcome [3] | Potency [7]

Cn1cc(C2=C(c3cn(C4CCN(Cc5ccccn5)CC4)c4ccccc34)C(=O)NC2=O)c2ccccc21
inactive: outcome [1] | Potency [4] | Potency [5] | Potency [6] | Potency [8]

CC[C@@H](CO)NC(=O)[C@@H]1C=C2c3cccc4[nH]cc(c34)C[C@H]2N(C)C1
inactive: outcome [1] | outcome [2] | outcome [3] | Potency [4] | Potency [5] | Potency [6] | Potency [8] | Potency [7]

O=C1CC[C@@]2(O)[C@H]3Cc4ccc(O)c5c4[C@@]2(CCN3CC2CC2)[C@H]1O5
inactive: outcome [1] | Potency [4] | Potency [5] | Potency [6] | Potency [8] | Potency [7]

C[C@]12CC[C@H]3[C@@H](CCC4=CC(=O)CC[C@@H]43)[C@@H]1CC[C@@H]2OC(=O)CCc1ccccc1
inactive: outcome [1] | Potency [4] | Potency [5] | Potency [6] | Potency [8] | Potency [7]

NCC(CC(=O)O)c1ccc(Cl)cc1 (stereo unspecified)
inactive: activity change, negative = inhibition [1] 1.39% [at 0.575 µM] | outcome [2] | outcome [3] | activity change, negative = inhibition [4] -11.8% [at 0.573 µM] | outcome [5] inactive [at 0.573 µM] | outcome [6] inactive [at 0.573 µM] | outcome [8] inactive [at 0.573 µM] | Potency [7]

CNCC(O)c1ccc(O)cc1 (stereo unspecified)
inactive: outcome [1] | outcome [2] | outcome [3] | Potency [7]

CN1C[C@H](CNC(=O)OCc2ccccc2)C[C@@H]2c3cccc4c3c(cn4C)C[C@H]21
inactive: outcome [1] | outcome [2] | outcome [3] | Potency [7]

O=c1[nH]c2ccccc2n1C1CCN(CCCC(c2ccc(F)cc2)c2ccc(F)cc2)CC1
inactive: outcome [1] | outcome [2] | outcome [3] | Potency [5] | Potency [8] | Potency [7]
active: Potency [4] 11.2 µM

NCC(O)c1ccc(O)cc1 (stereo unspecified)
inactive: outcome [1] | outcome [2] | outcome [3] | Potency [4] | Potency [5] | Potency [6] | Potency [8] | Potency [7]
